Laboratory results as given in PubChem BioAssay AID1159580 (chemical genetic matrix, 2015).
In all, about 5,500 compounds went through this assay and about 2,000 (36%) were called active. Inconclusive results (about 18%) are left out. Rule as the data show it: active = normalized growth mostly below about 0.91 (no sharp cut-off); inconclusive = no clear call, values can overlap the other calls; inactive = mostly above about 0.92. The list shows a part of the results.

Assay: chemical genetic growth profiling, strain panel (AID 1159580);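 also: tested at 20 µM; growth read once vehicle control cultures reached saturation at 30 °C; 1 = growth at the plate median or of vehicle wells; lower values mean less growth of the strain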
Settings: growth OD
[1] = S. cerevisiae deletion strains, locus YAL013W, strain DEP1, hits give low values
[2] = S. cerevisiae deletion strains, locus YBR229C, strain ROT2, hits give low values
[3] = S. cerevisiae deletion strains, locus YDL101C, strain DUN1, hits give low values
[4] = S. cerevisiae deletion strains, locus YDL134C, strain PPH21, hits give low values
[5] = S. cerevisiae deletion strains, locus YDR150W, strain NUM1, hits give low values
[6] = S. cerevisiae deletion strains, locus YEL061C, strain CIN8, hits give low values
[7] = S. cerevisiae deletion strains, locus YGR078C, strain PAC10, hits give low values
[8] = S. cerevisiae deletion strains, locus YHR030C, strain SLT2, hits give low values
[9] = S. cerevisiae deletion strains, locus YHR087W, strain rtc3, hits give low values
[10] = S. cerevisiae deletion strains, locus YJR043C, strain POL32, hits give low values
[11] = S. cerevisiae deletion strains, locus YJR075W, strain HOC1, hits give low values
[12] = S. cerevisiae deletion strains, locus YLR039C, strain RIC1, hits give low values
[13] = S. cerevisiae deletion strains, locus YLR058C, strain SHM2 (second series), hits give low values
[14] = S. cerevisiae deletion strains, locus YLR085C, strain ARP6, hits give low values
[15] = S. cerevisiae deletion strains, locus YLR262C, strain YPT6, hits give low values
[16] = S. cerevisiae deletion strains, locus YML094W, strain GIM5, hits give low values
[17] = S. cerevisiae deletion strains, locus YMR219W, strain ESC1, hits give low values
[18] = S. cerevisiae deletion strains, locus YMR263W, strain SAP30, hits give low values
[19] = S. cerevisiae deletion strains, locus YNL153C, strain GIM3, hits give low values
[20] = S. cerevisiae deletion strains, locus YNL298W, strain CLA4 (second series), hits give low values
[21] = S. cerevisiae deletion strains, locus YNL322C, strain KRE1, hits give low values
[22] = S. cerevisiae deletion strains, locus YNR030W, strain Alg12, hits give low values
[23] = S. cerevisiae deletion strains, locus YPL055C, strain LGE1, hits give low values
[24] = S. cerevisiae deletion strains, locus YPL241C, strain CIN2, hits give low values
[25] = S. cerevisiae deletion strains, locus YPR135W, strain CTF4, hits give low values
[26] = S. cerevisiae deletion strains, locus YAR019C, strain CDC15, hits give low values
[27] = S. cerevisiae deletion strains, locus YBL105C, strain PKC1, hits give low values
[28] = S. cerevisiae deletion strains, locus YBR135W, strain CKS1, hits give low values
[29] = S. cerevisiae deletion strains, locus YBR136W, strain MEC1, hits give low values
[30] = S. cerevisiae deletion strains, locus YBR160W, strain CDC28, hits give low values
[31] = S. cerevisiae deletion strains, locus YDL017W, strain CDC7, hits give low values
[32] = S. cerevisiae deletion strains, locus YDL028C, strain MPS1, hits give low values
[33] = S. cerevisiae deletion strains, locus YDL108W, strain KIN28, hits give low values
[34] = S. cerevisiae deletion strains, locus YDL132W, strain cdc53, hits give low values
[35] = S. cerevisiae deletion strains, locus YDL214C, strain PRR2, hits give low values
[36] = S. cerevisiae deletion strains, locus YDR052C, strain DBF4, hits give low values
[37] = S. cerevisiae deletion strains, locus YDR054C, strain cdc34, hits give low values
[38] = S. cerevisiae deletion strains, locus YDR226W, strain ADK1, hits give low values
[39] = S. cerevisiae deletion strains, locus YDR477W, strain SNF1, hits give low values
[40] = S. cerevisiae deletion strains, locus YER123W, strain YCK3, hits give low values
[41] = S. cerevisiae deletion strains, locus YER133W, strain GLC7, hits give low values
[42] = S. cerevisiae deletion strains, locus YFL009W, strain cdc4, hits give low values
[43] = S. cerevisiae deletion strains, locus YFL029C, strain CAK1, hits give low values
[44] = S. cerevisiae deletion strains, locus YFR003C, strain YPI1, hits give low values
[45] = S. cerevisiae deletion strains, locus YFR019W, strain FAB1, hits give low values
[46] = S. cerevisiae deletion strains, locus YFR028C, strain CDC14, hits give low values
[47] = S. cerevisiae deletion strains, locus YGR040W, strain KSS1, hits give low values
[48] = S. cerevisiae deletion strains, locus YGR052W, strain FMP48, hits give low values
[49] = S. cerevisiae deletion strains, locus YGR092W, strain DBF2, hits give low values
[50] = S. cerevisiae deletion strains, locus YHR079C, strain IRE1, hits give low values
[51] = S. cerevisiae deletion strains, locus YHR082C, strain KSP1, hits give low values
[52] = S. cerevisiae deletion strains, locus YHR205W, strain SCH9, hits give low values
[53] = S. cerevisiae deletion strains, locus YIL147C, strain SLN1, hits give low values
[54] = S. cerevisiae deletion strains, locus YJL095W, strain BCK1, hits give low values
[55] = S. cerevisiae deletion strains, locus YJL128C, strain PBS2, hits give low values
[56] = S. cerevisiae deletion strains, locus YJL157C, strain FAR1, hits give low values
[57] = S. cerevisiae deletion strains, locus YJR016C, strain ILV3, hits give low values
[58] = S. cerevisiae deletion strains, locus YJR066W, strain TOR1 (second series), hits give low values
[59] = S. cerevisiae deletion strains, locus YJR066W, strain TOR1, hits give low values
[60] = S. cerevisiae deletion strains, locus YKL048C, strain ELM1, hits give low values
[61] = S. cerevisiae deletion strains, locus YKL067W, strain YNK1, hits give low values
[62] = S. cerevisiae deletion strains, locus YKL101W, strain HSL1, hits give low values
[63] = S. cerevisiae deletion strains, locus YKL193C, strain SDS22, hits give low values
[64] = S. cerevisiae deletion strains, locus YKL203C, strain TOR2, hits give low values
[65] = S. cerevisiae deletion strains, locus YLR113W, strain HOG1, hits give low values
[66] = S. cerevisiae deletion strains, locus YLR133W, strain CKI1, hits give low values
[67] = S. cerevisiae deletion strains, locus YLR403W, strain SFP1, hits give low values
[68] = S. cerevisiae deletion strains, locus YML070W, strain DAK1, hits give low values
[69] = S. cerevisiae deletion strains, locus YMR001C, strain CDC5, hits give low values
[70] = S. cerevisiae deletion strains, locus YMR205C, strain PFK2 (second series), hits give low values
[71] = S. cerevisiae deletion strains, locus YMR277W, strain FCP1, hits give low values
[72] = S. cerevisiae deletion strains, locus YNL006W, strain LST8, hits give low values
[73] = S. cerevisiae deletion strains, locus YNL020C, strain ARK1, hits give low values
[74] = S. cerevisiae deletion strains, locus YNL161W, strain CBK1, hits give low values
[75] = S. cerevisiae deletion strains, locus YNL183C, strain NPR1, hits give low values
[76] = S. cerevisiae deletion strains, locus YNL207W, strain RIO2, hits give low values
[77] = S. cerevisiae deletion strains, locus YNL222W, strain SSU72, hits give low values
[78] = S. cerevisiae deletion strains, locus YNL307C, strain MCK1 (second series), hits give low values
[79] = S. cerevisiae deletion strains, locus YOL078W, strain AVO1, hits give low values
[80] = S. cerevisiae deletion strains, locus YOL136C, strain PFK27, hits give low values
[81] = S. cerevisiae deletion strains, locus YOR061W, strain CKA2, hits give low values
[82] = S. cerevisiae deletion strains, locus YOR119C, strain RIO1, hits give low values
[83] = S. cerevisiae deletion strains, locus YOR231W, strain MKK1, hits give low values
[84] = S. cerevisiae deletion strains, locus YOR329C, strain SCD5, hits give low values
[85] = S. cerevisiae deletion strains, locus YPL031C, strain PHO85, hits give low values
[86] = S. cerevisiae deletion strains, locus YPL153C, strain RAD53, hits give low values
[87] = S. cerevisiae deletion strains, locus YPL204W, strain HRR25, hits give low values
[88] = S. cerevisiae deletion strains, locus YPL209C, strain IPL1, hits give low values
[89] = S. cerevisiae deletion strains, locus YPL256C, strain CLN2, hits give low values
[90] = S. cerevisiae deletion strains, locus YPR025C, strain CCL1, hits give low values
[91] = S. cerevisiae deletion strains, locus YPR106W, strain ISR1, hits give low values
[92] = S. cerevisiae deletion strains, locus YPR111W, strain DBF20, hits give low values
[93] = S. cerevisiae deletion strains, strain NNK1, hits give low values
[94] = S. cerevisiae deletion strains, strain TSCII, hits give low values

Measured: normalized growth

N#Cc1sccc1Br
active: [24] 1.32 [resistant]
inactive: [1] 0.995 | [2] 0.982 | S. cerevisiae deletion strains, locus YCL061C, strain MRC1, hits give low values 1.02 | [3] 0.967 | [4] 0.993 | [5] 1.06 | [6] 1 | [7] 0.999 | [8] 0.961 | [9] 0.986 | [10] 1.01 | [11] 1.03 | [12] 1 | [13] 0.991 | [14] 1.1 | [15] 1 | [16] 0.982 | [17] 0.991 | [18] 1.04 | [19] 1.02 | [20] 1.04 | [21] 0.997 | [22] 1 | [23] 1.02 | [25] 1.04 | S. cerevisiae strains, strain wild type, hits give low values 0.99

O=C(c1cc2c(s1)-c1ccccc1CC2)N1CCN(Cc2ccccc2)CC1
inactive: [26] 1 | [27] 1 | [28] 0.996 | [29] 0.999 | [30] 0.998 | [31] 1 | [32] 0.999 | [3] 0.999 | [33] 0.998 | [34] 0.993 | [35] 0.965 | [36] 1 | [37] 0.99 | [38] 1 | [39] 0.982 | [40] 0.929 | [41] 0.985 | [42] 1.01 | [43] 1 | [44] 0.998 | [45] 0.941 | [46] 0.996 | [47] 0.962 | [48] 1.1 | [49] 0.988 | [8] 1 | [50] 0.971 | [51] 1.04 | [52] 0.94 | [53] 1 | [54] 0.974 | [55] 0.974 | [56] 0.976 | [57] 0.988 | [58] 0.958 | [59] 1.07 | [60] 0.984 | [61] 0.955 | [62] 0.984 | [63] 1 | [64] 1.01 | [65] 0.96 | [66] 0.971 | [67] 0.966 | [68] 0.953 | [69] 1 | [70] 0.981 | [71] 1.01 | [72] 1.02 | [73] 0.982 | [74] 1 | [75] 0.984 | [76] 1 | [77] 1.01 | [78] 0.963 | [79] 1.01 | [80] 0.964 | [81] 1 | [82] 1.1 | [83] 0.981 | [84] 1.01 | [85] 0.981 | [86] 0.975 | [87] 0.951 | [88] 1.01 | [89] 0.958 | [90] 1 | [91] 0.996 | [92] 0.977 | [93] 0.998 | [94] 1

O=C(Nc1cccnc1)c1cccc(Cl)c1Cl
inactive: [1] 0.977 | [2] 0.993 | [3] 0.98 | [4] 0.988 | [5] 0.957 | [6] 0.971 | [7] 0.983 | [8] 0.935 | [9] 0.99 | S. cerevisiae deletion strains, locus YJL187C, strain SWE1, hits give low values 1.01 | [10] 0.993 | [11] 0.991 | S. cerevisiae deletion strains, locus YKL190W, strain CNB1, hits give low values 0.989 | [12] 1.02 | [13] 1 | [14] 0.955 | [15] 1.01 | [16] 0.946 | [17] 0.992 | [18] 1.01 | S. cerevisiae deletion strains, locus YMR307W, strain GAS1, hits give low values 1.01 | S. cerevisiae deletion strains, locus YNL128W, strain TEP1, hits give low values 0.976 | [19] 0.994 | [20] 0.946 | [21] 0.982 | [22] 0.975 | S. cerevisiae deletion strains, locus YOL006C, strain TOP1, hits give low values 0.943 | [23] 1.02 | [24] 0.985 | [25] 0.856

O=C(Nc1cccnc1)c1cc2c(s1)-c1ccccc1CC2
active: [39] 0.666 | [40] 0.592 | [41] 0.548 | [47] 0.614 | [48] 0.602 | [8] 0.477 | [50] 0.495 | [51] 0.583 | [54] 0.482 | [64] 0.59 | [65] 0.394 | [68] 0.679 | [75] 0.455 | [82] 0.636 | [83] 0.515 | [85] 0.574 | [86] 0.529 | [87] 0.522 | [89] 0.476
inactive: [26] 0.925 | [27] 0.93 | [28] 0.919 | [29] 0.926 | [30] 0.93 | [31] 0.937 | [32] 0.921 | [3] 0.932 | [33] 0.924 | [34] 0.903 | [35] 0.745 | [36] 0.919 | [37] 0.9 | [38] 0.911 | [42] 0.915 | [43] 0.912 | [44] 0.928 | [45] 0.91 | [46] 0.918 | [49] 0.524 | [52] 0.755 | [53] 0.919 | [55] 0.946 | [56] 0.73 | [57] 0.92 | [58] 0.694 | [59] 0.532 | [60] 0.823 | [61] 0.736 | [62] 0.811 | [63] 0.918 | [66] 0.808 | [67] 0.663 | [69] 0.918 | [70] 0.767 | [71] 0.918 | [72] 0.93 | [73] 0.802 | [74] 0.924 | [76] 0.903 | [77] 0.917 | [78] 0.757 | [79] 0.918 | [80] 0.725 | [81] 0.806 | [84] 0.924 | [88] 0.932 | [90] 0.922 | [91] 0.926 | [92] 0.915 | [93] 0.912 | [94] 0.915
